Structures are written as SMILES. Screen size: about 650,000 compounds; about 5,900 (0.91%) were called active. The entries come from a sample that favours actives as a whole. A number with no mark means an inactive call. No stated cut-off is given here; in the data, active means inhibition above about 50%; inactive means the rest.

The test deals with Microphthalmia-associated transcription factor (Homo sapiens) (UniProt O75030). Briefly: MITF inhibitors, primary screen, biochemical, AlphaScreen, human (AID 1259374).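 Further: 0% = vehicle wells with protein.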 The note with it: AlphaScreen MITF homodimerization, bead proximity signal; at 2.6 µM; stronger effect = higher value. On the technique in general: In Alpha technology, singlet oxygen from a donor bead excites a nearby acceptor bead.
Chain of Microphthalmia-associated transcription factor (Homo sapiens) (O75030 whole entry, looked up): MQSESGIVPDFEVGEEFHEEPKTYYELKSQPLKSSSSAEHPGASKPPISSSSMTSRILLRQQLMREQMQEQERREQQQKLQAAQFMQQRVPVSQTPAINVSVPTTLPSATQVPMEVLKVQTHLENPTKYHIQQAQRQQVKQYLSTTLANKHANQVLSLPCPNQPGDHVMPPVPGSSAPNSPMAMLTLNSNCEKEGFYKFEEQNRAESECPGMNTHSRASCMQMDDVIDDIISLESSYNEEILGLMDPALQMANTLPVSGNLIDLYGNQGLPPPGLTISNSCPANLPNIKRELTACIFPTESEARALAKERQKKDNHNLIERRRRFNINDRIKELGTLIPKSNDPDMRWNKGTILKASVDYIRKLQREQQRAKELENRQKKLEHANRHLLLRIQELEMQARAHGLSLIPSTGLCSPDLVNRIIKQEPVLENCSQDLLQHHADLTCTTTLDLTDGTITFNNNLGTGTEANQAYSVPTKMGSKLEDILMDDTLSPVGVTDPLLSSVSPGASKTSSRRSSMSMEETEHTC
The inhibition is the change of the read-out against control, counted positive when it falls. For the compound `CN1CCN(CCCCOc2ccc(C#N)cc2)CC1`, the inhibition was 1.14%. As for `CN(C)CC(C)(C)CNCc1nnc(-c2ccccc2)o1`, the figure is 56.2% (active); as for `O=C(CCN1C(=O)C2C3C=CC(C3)C2C1=O)Nc1ncc(S(=O)(=O)c2ccc([N+](=O)[O-])cc2)s1` (configuration not stated), 2.57%. In the case of `COc1ccc(OCCn2ccnc2C)cc1`, the inhibition was 57.2% (active). Turning to `C/C(=N/NC(=O)Cc1cccs1)c1ccc(Br)cc1`, the inhibition was 7.44%. Then `COc1ccc(CN[C@H]2C[C@H]3C(=O)N[C@@H](C(C)C)C(=O)N3C2)cc1`, with 16%; and `c1ccc(CN2CCN(Cc3ccco3)CC2)cc1`, with 12.7%; and `CN1CCN(S(=O)(=O)c2ccc(F)c(Cl)c2)CC1`, with 19.5%. On to `CC(=O)NC(c1cccs1)c1cc(Cl)c2cccnc2c1O` (configuration not stated), for which the inhibition was 59.1% (active). In the case of `COc1ccc(C(=O)Oc2ccc3c(c2)C(C)=CC(C)(C)N3C(=O)c2ccc(OC)cc2)cc1`, the inhibition was 8.97%. Then `c1ccc2c(-c3nc(Nc4ccc(N5CCOCC5)cc4)c4ncn(C5CCCCC5)c4n3)csc2c1`, with 1.65%; and `COCc1nc2ccccc2n1CCc1noc(-c2ccco2)n1`, with 82% (active).

With `CC(C)CO/N=C1\C[C@@H](O)[C@@H](O)[C@@H]2[C@@H]3C(=O)N([C@@H](C)c4ccccc4)C(=O)[C@@H]3CC[C@@H]12`, the inhibition was 114% (active).

With `O=C(O)c1ccc(/C=N/Nc2ccc3ccccc3n2)cc1`, the inhibition was 10.5%. Consider `COc1cccc(C(C)N(C)C(=O)c2cc(COc3ccc(C(C)=O)cc3)on2)c1` (configuration not stated), for which the inhibition was 11.1%. Then `N#CC1=C(SCC(=O)Nc2cccc(F)c2)NC(=O)CC1c1ccccc1F` (configuration not stated), with 3.64%; and `COc1ccc(C(=O)N2CCN(Cc3cccc(OC)c3)CC2)cc1`, with 45.7%. As for `Cc1cc(NC(=O)CNCCCN(C)C)no1`, the figure is 64.8% (active); as for `COc1ccccc1C(=O)NCC(c1ccc2c(c1)CCCN2C)N1CCOCC1` (configuration not stated), -1.79%. As for `COc1ccc2c(c1)CC(c1nc3ccc(-c4cccnc4)cc3o1)CO2` (configuration not stated), the inhibition is -9.3%. As for `CCOC(=O)C(C)Oc1cccc2c(=O)n(CC(=O)Nc3ccc(C)c(Cl)c3)ccc12` (configuration not stated), the figure is -3.54%; as for `Cc1ccc(Cl)c2sc(=NC(=O)CN3C(=O)c4ccccc4C3=O)n(C)c12`, 14.4%; as for `COc1cc(Br)cc(/C=N/NC(=O)c2cc(-c3ccccc3)n[nH]2)c1O`, -36.5%. In the case of `O=C(N/N=C/c1ccncc1)c1cnn(-c2ccccc2)c1C(F)(F)F`, the inhibition is -19.6%. Then `CCc1ccc(NC(=O)C(=O)NCCCN2CCOCC2)cc1`, with 12.7%; and `O=[N+]([O-])c1ccc(OCc2nnc(SCCN3CCOCC3)n2-c2ccccc2)cc1`, with 53.2% (active); and `COc1c(S(=O)(=O)N2CCN(Cc3ccccc3)CC2)ccc(Cl)c1Cl`, with -5.29%. On to `CCN1C(=O)/C(=C\c2ccc(O)cc2)C(=O)NC1=S`, for which the inhibition is 3.62%. Then `CN(C)CCNC(=O)c1ccc(-c2cnc3c(NCc4ccc(F)cc4)nccn23)cc1`, with -23.3%. Then `CC(Oc1ccc(Br)cc1)C(=O)N/N=C/c1ccccc1O` (configuration not stated), with -6.74%; and `COc1ccc(OC)c(CN2CCN(Cc3ccc(Cl)cc3)CC2)c1`, with 82.1% (active); and `CC(=O)Nc1cccc(NC(=O)CSc2nc(C(C)(C)C)nc3ccccc23)c1`, with 16.8%. As for `CN(C)c1cccc(Nc2ccc(-c3cccc(C=O)c3)cn2)c1`, the inhibition is 50.8% (active). For the compound `CC(C)n1cnc2c(NCc3cccc(C(F)(F)F)c3)nc(Nc3ccncn3)nc21`, the inhibition is 12.6%. As for `CN(C)c1cccc(Nc2nccc(Nc3ccccc3)n2)c1`, the figure is -2.6%; as for `CCCc1[nH]n(-c2ccc(F)cc2)c(=O)c1CNN1CCOCC1`, -2.83%; as for `Cc1nn(C)c(C)c1-c1cc(C(=O)NCCO)ccn1`, 8.26%.

In the case of `CCOc1cccc(CN2CCCCC2)c1O`, the inhibition was 12.8%. As for `O=C(C1CCN(Cc2nc3ccccc3[nH]2)CC1)N1CCN(c2ccccn2)CC1`, the figure is 51.4% (active); as for `O=C(CSc1ccc(-c2ccccn2)nn1)Nc1ccccc1`, 49.6%.

Regarding `COc1cc(C(=O)NC(c2ccccc2Cl)c2cc([N+](=O)[O-])c3cccnc3c2O)cc(OC)c1OC` (configuration not stated), the inhibition is 24.9%.

On to `COc1ccc(OCCCC(=O)Oc2ccc(OC)cc2)cc1`, for which the inhibition is 80.3% (active). As for `CCOc1ccc(Nc2n[nH]c(C)c2[N+](=O)[O-])cc1`, the figure is -3.22%; as for `CC(C)CC(=O)N1CCc2ccccc21`, 5.19%; as for `COc1ccc(CCN2CCC(c3nc(-c4ccc5c(c4)OCO5)no3)CC2)cc1OC`, 7.81%. As for `CCOc1ccc(Cl)cc1/C=C1/SC(=S)N(CCC(=O)O)C1=O`, the figure is -26.2%; as for `O=C1N=C(N2CCCC2)S/C1=C/c1ccc(-c2ccccc2[N+](=O)[O-])o1`, 18.4%. Take `Cc1ccc(OCCCNC2CCCC2)c(I)c1`: the inhibition is 29.7%. Then `COCCn1c(SCC(=O)Nc2c(C)cc(C)cc2C)nc2c(c1=O)SCC2`, with 1.88%.

In the case of `O=C(Nc1ccc2c(c1)OCO2)C(c1ccccc1)N(Cc1ccccc1)Cc1ccccc1` (configuration not stated), the inhibition is 75.7% (active).

As for `CN(Cc1ccccc1)C(=O)Cc1c(C(=O)O)n(C)c2ccccc12`, the inhibition was 12.8%.

With `CCCCC(=O)NC(c1ccc(OC)cc1)c1cc([N+](=O)[O-])c2cccnc2c1O` (configuration not stated), the inhibition was 18.8%. Then `CC1CCC(C(C)C)C(OC(=O)COC(=O)c2cnccn2)C1` (configuration not stated), with 2.66%; and `NC(=O)C1CCCN(Cc2cccc(Cl)c2)C1` (configuration not stated), with 31.1%. As for `CCCN1CCc2nc(NC(=O)COc3ccc(Cl)cc3Cl)sc2C1`, the figure is 4.61%; as for `Cc1c(C(C)NC(=O)c2csc(C(C)C)n2)cnn1-c1ccccn1` (configuration not stated), 1.61%. Then `CCN1CCN(Cc2c(O)ccc3c2O/C(=C\c2cc(OC)ccc2OC)C3=O)CC1`, with -14.3%; and `COc1ccc(CN2CCC3(CC2)c2ccccc2[C@@H](NC(=O)CSC)[C@@H]3OC)cc1`, with 5.12%; and `CCN(Cc1ccccc1)C(=O)c1cc2c(=O)n3cccc(C)c3nc2n1C`, with -25.5%. With `Cc1cc(SCC(=O)N2CCOCC2)nc2ccccc12`, the inhibition is 14.6%. As for `CCCS(=O)(=O)N1CCN(Cc2ccc(OC)c(OCc3ccccc3)c2)CC1`, the figure is 52.7% (active).

In the case of `N#CCN1C(=O)C(=O)/C(=C(/O)c2ccccc2)C1c1ccccn1` (configuration not stated), the inhibition is 19.8%.
